compound: Nc1ncnc2c1ncn2[C@@H]1O[C@H](COP(=O)(O)OP(=O)(O)OP(=O)(O)O)[C@@H](O)[C@H]1O [adenosine 5'-triphosphate]; assay: log2 fold change of tryptic peptide abundance, ligand vs vehicle (limited proteolysis) (log2 ratio); higher = more trypsin-susceptible (destabilized); conditions: ligand concentration: 5 mM; sample: E. coli desalted lysate; replicate design: treated before aliquoting
Protocol: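 HT-PELSA: desalted E. coli K-12 BW25113 lysate (with 12 mM MgCl2) incubated with 5 mM ATP (pH 7) or water for 30 min at 25 C, then a 4 min trypsin pulse at 22 C. Peptides were quantified by DIA-MS (4 replicates). Value is the peptide log2 fold change (treated/control); negative = stabilized. Scale: negative = ligand-stabilized region.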
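Further: lysate desalted by size exclusion to strip endogenous ATP, peptide intensities built from DIA-NN precursor signals, and peptides missing any value discarded before comparison.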

Sequence of UniProt P0ADP0 (P0ADP0 whole entry): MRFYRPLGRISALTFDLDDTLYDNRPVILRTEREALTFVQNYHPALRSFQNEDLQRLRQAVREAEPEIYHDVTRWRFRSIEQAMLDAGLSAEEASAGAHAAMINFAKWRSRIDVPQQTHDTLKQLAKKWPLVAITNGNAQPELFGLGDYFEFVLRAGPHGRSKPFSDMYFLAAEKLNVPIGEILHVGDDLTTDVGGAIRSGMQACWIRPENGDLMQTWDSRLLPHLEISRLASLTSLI
Sequence of UniProt P37024 (P37024 whole entry): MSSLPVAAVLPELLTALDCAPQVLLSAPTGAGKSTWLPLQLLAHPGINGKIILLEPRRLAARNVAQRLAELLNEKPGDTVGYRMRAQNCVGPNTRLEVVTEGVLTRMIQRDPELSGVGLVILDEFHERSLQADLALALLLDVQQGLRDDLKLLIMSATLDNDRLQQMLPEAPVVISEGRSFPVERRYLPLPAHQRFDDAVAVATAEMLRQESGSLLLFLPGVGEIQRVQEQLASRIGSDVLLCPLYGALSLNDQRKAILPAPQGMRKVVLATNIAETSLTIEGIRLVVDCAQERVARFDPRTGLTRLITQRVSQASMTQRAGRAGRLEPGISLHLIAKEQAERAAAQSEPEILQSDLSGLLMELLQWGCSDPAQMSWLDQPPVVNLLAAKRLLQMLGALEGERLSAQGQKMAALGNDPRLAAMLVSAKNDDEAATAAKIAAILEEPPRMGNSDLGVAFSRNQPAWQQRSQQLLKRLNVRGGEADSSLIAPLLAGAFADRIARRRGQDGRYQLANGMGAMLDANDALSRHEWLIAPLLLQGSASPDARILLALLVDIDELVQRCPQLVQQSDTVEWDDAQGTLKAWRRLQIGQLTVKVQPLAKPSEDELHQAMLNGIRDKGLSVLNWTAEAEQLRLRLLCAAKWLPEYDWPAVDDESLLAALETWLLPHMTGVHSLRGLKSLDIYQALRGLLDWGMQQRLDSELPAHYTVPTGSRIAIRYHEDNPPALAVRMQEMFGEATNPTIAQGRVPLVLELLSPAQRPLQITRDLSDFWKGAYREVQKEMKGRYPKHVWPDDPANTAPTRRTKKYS
Sequence of UniProt P21513 (P21513 whole entry): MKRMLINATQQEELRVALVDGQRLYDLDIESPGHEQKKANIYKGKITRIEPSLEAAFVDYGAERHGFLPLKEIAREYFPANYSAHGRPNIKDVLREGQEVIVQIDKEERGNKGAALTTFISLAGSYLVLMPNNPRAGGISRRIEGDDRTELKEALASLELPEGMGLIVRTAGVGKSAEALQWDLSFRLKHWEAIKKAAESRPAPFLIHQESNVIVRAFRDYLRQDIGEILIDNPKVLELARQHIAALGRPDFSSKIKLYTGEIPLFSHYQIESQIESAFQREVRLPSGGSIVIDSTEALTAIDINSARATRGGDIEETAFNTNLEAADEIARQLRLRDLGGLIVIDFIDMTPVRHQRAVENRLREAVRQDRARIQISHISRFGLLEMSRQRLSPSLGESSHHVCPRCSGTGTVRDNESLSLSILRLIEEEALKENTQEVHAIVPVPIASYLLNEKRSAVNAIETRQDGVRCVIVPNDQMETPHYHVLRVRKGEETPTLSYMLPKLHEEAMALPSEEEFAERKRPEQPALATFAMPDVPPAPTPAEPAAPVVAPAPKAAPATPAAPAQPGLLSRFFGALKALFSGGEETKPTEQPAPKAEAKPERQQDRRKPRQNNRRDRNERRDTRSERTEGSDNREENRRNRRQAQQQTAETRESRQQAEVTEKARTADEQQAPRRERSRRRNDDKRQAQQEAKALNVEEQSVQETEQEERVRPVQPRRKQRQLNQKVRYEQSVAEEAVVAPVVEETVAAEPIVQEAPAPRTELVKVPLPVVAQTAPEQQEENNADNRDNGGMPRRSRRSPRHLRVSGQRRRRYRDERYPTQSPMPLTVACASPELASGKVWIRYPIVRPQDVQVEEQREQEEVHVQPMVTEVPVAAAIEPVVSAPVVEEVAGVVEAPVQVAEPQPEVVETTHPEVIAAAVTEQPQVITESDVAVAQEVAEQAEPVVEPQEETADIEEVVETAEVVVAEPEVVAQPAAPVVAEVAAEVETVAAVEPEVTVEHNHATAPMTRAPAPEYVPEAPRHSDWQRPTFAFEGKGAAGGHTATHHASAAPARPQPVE
Sequence of UniProt P09147 (P09147 whole entry): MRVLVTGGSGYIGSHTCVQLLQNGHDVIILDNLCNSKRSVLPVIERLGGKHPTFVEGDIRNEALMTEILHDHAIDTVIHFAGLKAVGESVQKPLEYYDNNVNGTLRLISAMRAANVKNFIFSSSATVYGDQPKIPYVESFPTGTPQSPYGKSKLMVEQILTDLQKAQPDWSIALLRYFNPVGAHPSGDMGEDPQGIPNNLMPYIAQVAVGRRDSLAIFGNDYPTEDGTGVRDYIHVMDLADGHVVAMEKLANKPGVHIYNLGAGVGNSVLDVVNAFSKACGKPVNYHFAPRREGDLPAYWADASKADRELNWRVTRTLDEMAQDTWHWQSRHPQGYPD
Sequence of UniProt P18775 (P18775 whole entry): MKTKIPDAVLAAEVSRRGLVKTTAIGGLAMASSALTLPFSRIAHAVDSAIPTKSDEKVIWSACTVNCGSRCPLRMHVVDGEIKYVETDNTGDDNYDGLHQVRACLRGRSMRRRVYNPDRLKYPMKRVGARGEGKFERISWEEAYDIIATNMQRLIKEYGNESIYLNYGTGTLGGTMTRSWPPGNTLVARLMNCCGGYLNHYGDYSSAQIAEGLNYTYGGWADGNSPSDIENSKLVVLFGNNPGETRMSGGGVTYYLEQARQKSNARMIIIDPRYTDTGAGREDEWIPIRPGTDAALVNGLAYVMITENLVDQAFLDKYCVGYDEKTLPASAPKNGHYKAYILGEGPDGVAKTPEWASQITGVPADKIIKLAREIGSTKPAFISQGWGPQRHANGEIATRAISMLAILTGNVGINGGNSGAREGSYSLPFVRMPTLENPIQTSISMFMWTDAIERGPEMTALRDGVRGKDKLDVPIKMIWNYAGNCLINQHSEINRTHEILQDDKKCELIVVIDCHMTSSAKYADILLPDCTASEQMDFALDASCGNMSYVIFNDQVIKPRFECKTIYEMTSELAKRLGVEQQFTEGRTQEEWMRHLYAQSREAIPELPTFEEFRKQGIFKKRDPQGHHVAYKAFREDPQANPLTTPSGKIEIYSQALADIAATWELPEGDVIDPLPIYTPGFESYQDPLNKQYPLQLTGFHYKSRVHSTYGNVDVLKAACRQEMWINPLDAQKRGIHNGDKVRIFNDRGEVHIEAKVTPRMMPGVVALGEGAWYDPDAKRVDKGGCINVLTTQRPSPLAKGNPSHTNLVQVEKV
Sequence of UniProt P39160 (P39160 whole entry): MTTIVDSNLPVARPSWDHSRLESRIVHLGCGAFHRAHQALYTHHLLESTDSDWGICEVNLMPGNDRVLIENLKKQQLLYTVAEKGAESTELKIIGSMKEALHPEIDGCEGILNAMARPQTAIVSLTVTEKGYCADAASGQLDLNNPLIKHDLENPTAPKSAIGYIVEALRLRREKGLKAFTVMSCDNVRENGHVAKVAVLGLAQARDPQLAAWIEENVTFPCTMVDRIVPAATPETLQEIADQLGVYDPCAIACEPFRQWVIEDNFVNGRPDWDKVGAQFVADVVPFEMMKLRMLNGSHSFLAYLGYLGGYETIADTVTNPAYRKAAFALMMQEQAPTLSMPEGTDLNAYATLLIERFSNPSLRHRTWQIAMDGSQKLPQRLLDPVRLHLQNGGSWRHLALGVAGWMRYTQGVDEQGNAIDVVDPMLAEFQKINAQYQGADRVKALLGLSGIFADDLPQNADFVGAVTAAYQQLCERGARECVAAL
Sequence of UniProt P76545 (P76545 whole entry): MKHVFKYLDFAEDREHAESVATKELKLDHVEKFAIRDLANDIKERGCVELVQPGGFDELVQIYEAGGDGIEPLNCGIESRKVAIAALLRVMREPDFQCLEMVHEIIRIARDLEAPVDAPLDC
Sequence of UniProt P25519 (P25519 whole entry): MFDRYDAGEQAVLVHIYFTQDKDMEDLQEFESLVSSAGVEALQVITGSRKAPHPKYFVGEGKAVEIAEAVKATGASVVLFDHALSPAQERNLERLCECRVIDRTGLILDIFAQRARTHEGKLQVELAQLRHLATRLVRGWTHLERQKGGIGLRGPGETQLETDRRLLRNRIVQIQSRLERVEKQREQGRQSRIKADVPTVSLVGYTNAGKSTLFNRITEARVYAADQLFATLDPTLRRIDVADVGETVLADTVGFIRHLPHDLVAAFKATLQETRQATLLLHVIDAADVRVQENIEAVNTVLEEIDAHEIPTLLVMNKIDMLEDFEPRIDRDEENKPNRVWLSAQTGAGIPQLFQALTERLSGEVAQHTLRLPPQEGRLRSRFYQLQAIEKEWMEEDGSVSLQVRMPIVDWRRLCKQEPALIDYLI
Sequence of UniProt P77615 (P77615 whole entry): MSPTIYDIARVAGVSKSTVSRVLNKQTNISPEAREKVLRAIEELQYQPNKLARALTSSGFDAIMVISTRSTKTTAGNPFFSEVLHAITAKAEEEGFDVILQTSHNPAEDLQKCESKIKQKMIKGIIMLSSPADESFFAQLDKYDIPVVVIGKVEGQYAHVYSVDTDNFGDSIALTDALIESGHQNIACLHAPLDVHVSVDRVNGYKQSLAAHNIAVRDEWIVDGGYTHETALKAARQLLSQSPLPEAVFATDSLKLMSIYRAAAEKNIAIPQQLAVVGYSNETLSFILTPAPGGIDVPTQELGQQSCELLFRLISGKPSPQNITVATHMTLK
Sequence of UniProt P0AEH3 (P0AEH3 whole entry): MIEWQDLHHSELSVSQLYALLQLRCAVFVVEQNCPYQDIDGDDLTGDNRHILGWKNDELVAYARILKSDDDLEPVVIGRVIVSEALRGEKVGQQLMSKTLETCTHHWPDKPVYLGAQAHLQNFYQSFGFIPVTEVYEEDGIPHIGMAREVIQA
Sequence of UniProt P39208 (P39208 whole entry): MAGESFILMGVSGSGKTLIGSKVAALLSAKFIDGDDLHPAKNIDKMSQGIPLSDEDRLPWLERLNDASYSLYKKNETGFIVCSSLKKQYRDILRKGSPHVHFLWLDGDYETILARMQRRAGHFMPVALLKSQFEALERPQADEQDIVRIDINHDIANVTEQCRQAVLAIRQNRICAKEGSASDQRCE

Target | log2 fold change
UniProt P18775 (peptide sequence: IAHAVDSAIPTK, peptide start residue: 42) | -0.536
UniProt P39208 (peptide sequence: RAGHFMPVALLK, peptide start residue: 119) | -1.52
UniProt P64636 (peptide sequence: EDTIPFLEALK, peptide start residue: 96) | 0.412
UniProt Q46800 (peptide sequence: LAFGVAAPTPIR, peptide start residue: 215) | 0.403
UniProt P20966 (peptide sequence: FAGKPMYR, peptide start residue: 175) | 1.06
UniProt P07821 (peptide sequence: TLLHPLSLTFPAGK, peptide start residue: 25) | -1.16
UniProt P25535 (peptide sequence: LADTLPGVKPQLIR, peptide start residue: 374) | 0.527
UniProt P21513 (peptide sequence: DNESLSLSILR, peptide start residue: 415) | 0.633
UniProt P77615 (peptide sequence: AIEELQYQPNKLAR, peptide start residue: 40) | 0.358
UniProt P31680 (peptide sequence: LMSEHHPDKLVAK, peptide start residue: 228) | -0.381
UniProt P05707 (peptide sequence: VGSKHNSGYSAAK, peptide start residue: 146) | -3.4
UniProt P29018 (peptide sequence: HLSWVGQNPQLPAATLR, peptide start residue: 424) | -0.418
UniProt P31548 (peptide sequence: LPGELSGGQR, peptide start residue: 126) | -0.702
UniProt P03024 (peptide sequence: HSVSTPSLEASHHATSD, peptide start residue: 327) | 0.482
UniProt P76545 (peptide sequence: YLDFAEDREHAESVATK, peptide start residue: 7) | -2.38
UniProt P27300 (peptide sequence: SVDAVIVNGGVPR, peptide start residue: 190) | -2.1
UniProt P37024 (peptide sequence: LVVDCAQER, peptide start residue: 286) | -0.502
UniProt P39400 (peptide sequence: VLGHEICGEIVGLGK, peptide start residue: 59) | -1.26
UniProt P09147 (peptide sequence: REGDLPAYWADASKADR, peptide start residue: 292) | 0.627
UniProt P31802 (peptide sequence: GMSGLDTLNALRR, peptide start residue: 64) | 0.209

Target | log2 fold change
UniProt P02359 (peptide sequence: FVNILMVDGK, peptide start residue: 26) | 0.921
UniProt P45541 (peptide sequence: TGMFTCGHQR, peptide start residue: 3) | -1.14
UniProt P25519 (peptide sequence: IDRDEENKPNR, peptide start residue: 329) | -1.08
UniProt P0AB12 (peptide sequence: VVSVETAQAAR, peptide start residue: 129) | 0.652
MurD (peptide sequence: YLNGDNVR, peptide start residue: 359) (UniProt P14900) | -1.33
UniProt P39274 (peptide sequence: FYINDKQGK, peptide start residue: 10) | 0.423
UniProt P0AEH3 (peptide sequence: VGQQLMSK, peptide start residue: 91) | 0.523
UniProt P06709 (peptide sequence: VKWPNDLYLQDR, peptide start residue: 171) | -0.523
UniProt Q47622 (peptide sequence: KMNADDVVFTFQR, peptide start residue: 117) | 1.14
UniProt P77265 (peptide sequence: QHPEFYLR, peptide start residue: 103) | -0.556
UniProt P77783 (peptide sequence: MNHPDRLK, peptide start residue: 109) | -0.483
UniProt P30176 (peptide sequence: LVEHTENDAYWGDGGHGK, peptide start residue: 123) | -0.814
UniProt P00582 (peptide sequence: QLNIPRK, peptide start residue: 776) | -3.24
UniProt P39160 (peptide sequence: TWQIAMDGSQKLPQR, peptide start residue: 366) | -0.725
UniProt P31129 (peptide sequence: SNMDVLTGLPGRR, peptide start residue: 129) | -1.39
UniProt P32703 (peptide sequence: AATAEVAIVAIQK, peptide start residue: 440) | 1.52
UniProt P0ADP0 (peptide sequence: EALTFVQNYHPALR, peptide start residue: 34) | 0.493
UniProt P43340 (peptide sequence: KIQVTELDLYRR, peptide start residue: 34) | 1.23
UniProt P76226 (peptide sequence: IKPLLHQCVR, peptide start residue: 10) | -1.62
UniProt P76403 (peptide sequence: SFYYCARTAQVYRK, peptide start residue: 294) | -0.632

Reference: the supplement of paper PMC12819154, “High-throughput peptide-centric local stability assay extends protein–ligand identification to membrane proteins, tissues and bacteria” (Nature Structural & Molecular Biology, 2025)
